About 83,000 compounds went through this panel and 20% of them were active in at least one assay; those are over-represented in the sample as a whole.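 Method: cells in 96-well plates; compound added at one concentration; 48 h incubation; percent growth measured; values under 10 scored active.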 Values without a mark were called inactive. Activity calls are given as the source filed them.
Key:
Experiment in all cases: NCI-60 one-dose screen, 48 h (100 = growth as untreated, 0 = no growth, -100 = all killed)
Settings in all cases: 10 µM
NCI-H23 lung = system: NCI-H23 lung
NCI-H226 lung = system: NCI-H226 lung
NCI-H322M lung = system: NCI-H322M lung
HOP-62 NSCLC = system: HOP-62 NSCLC
NCI-H460 lung = system: NCI-H460 lung
NCI-H522 lung = system: NCI-H522 lung
A549/ATCC NSCLC = system: A549/ATCC NSCLC
786-0 renal = system: 786-0 renal
COLO 205 colon = system: COLO 205 colon
DU-145 prostate = system: DU-145 prostate

| SMILES | growth (NCI-H23 lung) | growth (NCI-H226 lung) [%] | growth (NCI-H322M lung) | growth (HOP-62 NSCLC) | growth (NCI-H460 lung) | growth (NCI-H522 lung) | growth (A549/ATCC NSCLC) | growth (786-0 renal) | growth (COLO 205 colon) | growth (DU-145 prostate) |
| --- | --- | --- | --- | --- | --- | --- | --- | --- | --- | --- |
| NC(=O)c1ccc(-c2cccc3c(=O)nc(N4CCOCC4)oc23)cc1 | 92.4% | 82.6 | 93% | 95.1% | 105% | 89.5% | 100% | 100% | 104% | 103% |
| O=C(O)c1ccc(Cl)cc1Nc1ccc(F)cc1 | 92.7% | 82.3 | 38.1% | 96.7% | 76.8% | 82.6% | 86.4% | 68.6% | 95.7% | 87.1% |
| O=C(CSSCC(=O)c1ccc(Cl)cc1)c1ccc(Cl)cc1 | 79.5% | 88.6 | 72.2% | 78.6% | 35.8% | 58% | 63.6% | 85.9% | 104% | 94.4% |
| Clc1ccc2c(NCCCNc3nccc(Nc4ccc(Br)cc4)n3)ccnc2c1 | 46.8% | 90.1 | -19.9% (active) | 1.45% (active) | -45.9% (active) | -83.2% (active) | -71.7% (active) | -98.9% (active) | -84.3% (active) | 9.83% (active) |
| CSC1=NCCCC1 | 112% | 97.3 | 113% | 112% | 108% | 102% | 102% | 111% | 113% | 118% |
| CC(=O)OCc1cc(-c2nc3ccccc3[nH]c2=O)nn1-c1ccc(Cl)cc1 | 91.5% | 93 | 107% | 94.9% | 104% | -30.6% (active) | 52% | 96.4% | 126% | 110% |
| COc1cc(NC(=O)CCSc2nc3ccc(C)cc3c(=O)n2Cc2ccccc2)cc(OC)c1OC | 108% | 27.4 | 71.9% | 9.27% (active) | 48.3% | 65.2% | 42.6% | 72.6% | 112% | 83.6% |
| CCN(CC)CCOc1nc2cc(OC)c(OC)cc2c2c1-c1ccc(OC)cc1C2=O | 77.3% | 74.3 | 83.9% | 60.9% | 25.6% | 73.9% | 66.1% | 87.8% | 72.7% | 64.1% |
| O=C(Nc1ccncc1)C(=O)c1cn(S(=O)(=O)c2cccc3ccccc23)c2ccccc12 | 62.1% | 76.8 | 86% | 95.1% | 85.7% | 48% | 77.8% | 77.5% | 101% | 95.1% |
| COc1ccc(-c2nnc(-c3c(-c4ccccc4)nc4ncccn34)o2)cc1OC | 97.2% | 93.2 | 94.2% | 84.6% | 107% | 94.2% | 96% | 102% | 100% | 109% |
| CCc1ccc2c(c1)N(CCO)C1=C(C(=O)OC1)C2c1ccccc1 (stereo not given) | 101% | 102 | 115% | 81.6% | 109% | 4.79% (active) | 104% | 97.1% | 109% | 115% |
| S=C1SCC(c2ccccc2)S1 (stereo not given) | 113% | 101 | 111% | 108% | 114% | 131% | 102% | 109% | 111% | 125% |
| Cc1cc(C)c(CCc2cc(C)c(C)cc2C)cc1C | 98% | 92.3 | 112% | 117% | 110% | 95.5% | 99.9% | 108% | 118% | 107% |
| CCCCCCCCCCCC[n+]1ccc(C(N)=O)cc1 | 23.5% | 35 | 88.7% | 33.7% | 16.8% | 4.75% (active) | 73.7% | 40% | -73% (active) | 43% |
| Cc1cc(Cc2cc(C)c(O)c(C)c2)cc(C)c1O | 74.1% | 96.6 | 68.2% | 49.8% | 29.1% | 28.5% | 36.8% | 56.2% | 104% | 78.3% |
| CCN1Cc2c(/C=C/c3ccccc3)nc3ccc(OC)cc3c2N(c2cccc(Cl)c2)C1 | 59.1% | 92 | 90.7% | 107% | 71.7% | 63.7% | 33.6% | 72.3% | 81.8% | 112% |
| CSCCCNC(=O)c1ccc2c(c1)/C(=C/c1[nH]c(C)cc1C)C(=O)N2 | 28.6% | 41.8 | 50.4% | 35.5% | 30.8% | 41% | 29.2% | 6.49% (active) | 31.5% | 27.9% |
| COc1ccc(-c2ccc(-c3ccc(C(=N)N)cn3)o2)cc1 | 85.1% | 78.7 | 77.6% | 72.1% | 82.2% | 76.6% | 69.5% | 91.3% | -41.2% (active) | 88.6% |
| COc1ccc(OC)c(/C=C/c2nnc(Nc3ccc(Cl)cc3)o2)c1 | 87.8% | 56.1 | 58.6% | 35.3% | 15.5% | 92.9% | 40.2% | 27.9% | 74.2% | 78.9% |
| Cc1cccc2c(NCCN(C)C)c3cccc(C(=O)NCCN(C)C)c3nc12 | 6.76% (active) | 22.4 | -5.21% (active) | 4.88% (active) | -13.2% (active) | -43.7% (active) | 16.2% | 14.5% | 0.559% (active) | -20.1% (active) |
| COc1ccc2c(c1)-c1c(c3cc(OC)ccc3n(CCN(C)C)c1=O)C2=O | 7.11% (active) | 22 | -14.4% (active) | 15.3% | -4.73% (active) | -11.5% (active) | -18.7% (active) | 32.3% | 14.7% | 5.1% (active) |
| O=C(O)CCCCSc1ncnc2nc[nH]c12 | 103% | 98.6 | 90.2% | 96.7% | 109% | 84.1% | 101% | 97.2% | 103% | 101% |
| Cc1cc(O)c(C(C)(C)C)cc1Sc1cc(C(C)(C)C)c(O)cc1C | 44.5% | 84.3 | 81.6% | 62% | 42% | 48.3% | 35.2% | 79.9% | 90.7% | 50% |
| O=C1/C(=C/c2ccc(Cl)cc2)SC(=Nc2ccc(Cl)cc2)N1Cc1nc2ccccc2[nH]1 | 78.7% | 81.5 | 95.4% | 68.6% | 85.3% | 76.4% | 70.8% | 92.3% | 98% | 93.7% |
| COc1cc(Cc2cc(-c3ccc(Cl)cc3)n[nH]c2=O)ccc1O | 83.5% | 224 | 119% | 104% | 74.2% | 105% | 58.6% | 103% | 111% | 128% |
| COc1ccc2c(c1)C(=O)c1c-2c(OCCN2CCCCC2)nc2ccc(OC)cc12 | 12.6% | 23.9 | 5.72% (active) | 24.4% | -50.7% (active) | 25.1% | 11.6% | 18% | 28% | 11.3% |
| COc1cc(-c2cc(/C=C/C(=O)c3ccc(N)cc3)[nH]n2)cc(OC)c1OC | 24.6% | 51.8 | 11.4% | 23.9% | -28.9% (active) | 10.8% | 1.29% (active) | -28.9% (active) | -45% (active) | 7.2% (active) |
| CN(C)CCS(=O)(=O)CCN(C)C | 107% | 105 | 113% | 108% | 97% | 117% | 106% | 98.7% | 105% | 103% |
